Results filed as inconclusive are left out. Active and inactive are the calls of the source. Calls come from the whole dose curve; as a rule, active = well fitted cell-killing curve with a large enough effect; inconclusive = small, poorly fitted or top-dose-only effect, or effect the other way; inactive = flat fitted curve, though single readings scatter.
Columns and labels:
Experiment in all cases: Primary qHTS to identify gynecologic anti-cancer compounds using libraries of approved drugs and bioactive compounds (AID 1345084); note: nearly all actives have a fitted effect of over 55% in size
[1] = test system: C33A; settings: Gynecologic cancer cell panel viability, ATPlite luminescence, 48 h; series mostly up to 57.5 µM
In short: (§1)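 Measured: luminescence after ATPlite addition (15 min, RT). Exposure: 48 h, 37 C, 5% CO2.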

[2] = test system: CAOV3; settings: Gynecologic cancer cell panel viability, ATPlite luminescence, 48 h; series mostly up to 57.5 µM
In short: as §1

[3] = test system: CASKI; settings: Gynecologic cancer cell panel viability, ATPlite luminescence, 48 h; series mostly up to 57.5 µM
In short: as §1

[4] = test system: Es-2; settings: Gynecologic cancer cell panel viability, ATPlite luminescence, 48 h; series mostly up to 57.5 µM
In short: as §1

[5] = test system: HeLa; settings: Gynecologic cancer cell panel viability, ATPlite luminescence, 48 h; series mostly up to 57.5 µM
In short: as §1

[6] = test system: Hek293T; settings: Gynecologic cancer cell panel viability, ATPlite luminescence, 48 h, control line for the selectivity index; series mostly up to 57.5 µM
In short: as §1

[7] = test system: JEG-3; settings: Gynecologic cancer cell panel viability, ATPlite luminescence, 48 h; series mostly up to 57.5 µM
In short: as §1

[8] = test system: OV90; settings: Gynecologic cancer cell panel viability, ATPlite luminescence, 48 h; series mostly up to 57.5 µM
In short: as §1

[9] = test system: PA-1; settings: Gynecologic cancer cell panel viability, ATPlite luminescence, 48 h; series mostly up to 57.5 µM
In short: as §1

[10] = test system: SKOV3; settings: Gynecologic cancer cell panel viability, ATPlite luminescence, 48 h; series mostly up to 57.5 µM
In short: as §1

[11] = test system: Tov-21-G; settings: Gynecologic cancer cell panel viability, ATPlite luminescence, 48 h; series mostly up to 57.5 µM
In short: as §1

[12] = test system: Tov112D; settings: Gynecologic cancer cell panel viability, ATPlite luminescence, 48 h; series mostly up to 57.5 µM
In short: as §1
% is set by controls: 0 for no effect and ±100 for the full control effect.

N[C@H]1C[C@H]1c1ccc(-c2cccc(O)c2)cc1
inactive: Potency [1] | Potency [2] | Potency [3] | Potency [4] | Potency [5] | Potency [6] | Potency [7] | Potency [8] | Potency [9] | Potency [10] | Potency [11] | Potency [12]

CC(=O)NC(C(=O)OC1CCC(C)(C)C2CC=C3C(=O)OCC3(O)C12C)C(C)C (stereo not drawn)
inactive: Potency [1] | Potency [2] | Potency [3] | Potency [4] | Potency [5] | Potency [6] | Potency [7] | Potency [8] | Potency [9] | Potency [10] | Potency [11] | Potency [12]

CCc1cc2c(=O)c(-c3nc4ccccc4s3)coc2c(CN2CCCCC2)c1O
inactive: Potency [1] | Potency [2] | Potency [3] | Potency [4] | Potency [5] | Potency [6] | Potency [7] | Potency [8] | Potency [9] | Potency [10] | Potency [11] | Potency [12]

NC(=O)[C@H]1CCCCc2c1[nH]c1ccc(Cl)cc21
inactive: Potency [1] | Potency [2] | Potency [3] | Potency [4] | Potency [5] | Potency [6] | Potency [7] | Potency [8] | Potency [9] | Potency [10] | Potency [11] | Potency [12]

CCNC(=O)[C@H]1O[C@H](n2cnc3c(NCC(c4ccccc4)c4ccccc4)nc(C(=O)NCCNC(=O)NC4CCN(c5ccccn5)CC4)nc32)[C@H](O)[C@@H]1O
inactive: Potency [1] | Potency [2] | Potency [3] | Potency [4] | Potency [5] | Potency [6] | Potency [7] | Potency [8] | Potency [9] | Potency [10] | Potency [11] | Potency [12]

C/C(=C/CO)CC[C@@H]1[C@@]2(C)CCC[C@](C)(C(=O)O)C2CC[C@@]1(C)O (stereo partly drawn)
inactive: Potency [1] | Potency [2] | Potency [3] | Potency [4] | Potency [5] | Potency [6] | Potency [7] | Potency [8] | Potency [9] | Potency [10] | Potency [11] | Potency [12]

O=C(C1CC1)N1CC[C@@H](Cc2n[nH]c(=O)n2-c2ccc(-c3ccc4occc4c3)cc2)C1
inactive: Potency [1] | Potency [2] | Potency [3] | Potency [4] | Potency [5] | Potency [6] | Potency [7] | Potency [8] | Potency [9] | Potency [10] | Potency [11] | Potency [12]

CCC(C)/C=C(C)/C=C/C1=CC2=C(Cl)C(=O)C(C)(OC(C)=O)C(=O)C2=CN1CCCC(=O)O (stereo not drawn)
inactive: Potency [1] | Potency [2] | Potency [3] | Potency [4] | Potency [5] | Potency [6] | Potency [7] | Potency [8] | Potency [9] | Potency [10] | Potency [11] | Potency [12]

C[C@H](NCc1ccc(OCc2ccccc2F)cc1)C(N)=O
inactive: Potency [1] | Potency [2] | Potency [3] | Potency [4] | Potency [5] | Potency [6] | Potency [7] | Potency [8] | Potency [9] | Potency [10] | Potency [11] | Potency [12]

C=C1C(=O)OC2/C=C(\C)CC/C=C(\C(=O)O)CC/C=C(\C)CCC12 (stereo not drawn)
inactive: Potency [1] | Potency [2] | Potency [3] | Potency [4] | Potency [5] | Potency [6] | Potency [7] | Potency [8] | Potency [9] | Potency [10] | Potency [11] | Potency [12]

CC(C)c1ccc(CC(=O)N2CCC[C@@H](c3cccc(OC(C)(C)C(=O)O)c3)C2)cc1
inactive: Potency [1] | Potency [2] | Potency [3] | Potency [4] | Potency [5] | Potency [6] | Potency [7] | Potency [8] | Potency [9] | Potency [10] | Potency [11] | Potency [12]

Cc1cc(O)c(C(C)C)cc1O[C@@H]1O[C@H](CO)[C@@H](O)[C@H](O)[C@H]1O
inactive: Potency [1] | Potency [2] | Potency [3] | Potency [4] | Potency [5] | Potency [6] | Potency [7] | Potency [8] | Potency [9] | Potency [10] | Potency [11] | Potency [12]

CC(=O)OC[C@@]12[C@H](O)C[C@]3(C)C(=CCC4[C@@]5(C)CC[C@H](O[C@@H]6O[C@H](C(=O)O)[C@@H](O[C@@H]7O[C@H](CO)[C@@H](O)[C@H](O)[C@H]7O)[C@H](O)[C@H]6O[C@@H]6O[C@H](CO)[C@@H](O)[C@H](O)[C@H]6O)[C@](C)(CO)C5CC[C@]43C)[C@@H]1CC(C)(C)[C@@H](OC(C)=O)[C@@H]2O (stereo partly drawn)
inactive: activity change, negative = cytotoxicity [1] -7.61% [at 11.6 µM] | activity change, negative = cytotoxicity [2] 8.05% [at 11.6 µM] | activity change, negative = cytotoxicity [3] 5.42% [at 11.6 µM] | activity change, negative = cytotoxicity [4] 3.37% [at 11.6 µM] | activity change, negative = cytotoxicity [5] 2.68% [at 11.6 µM] | activity change, negative = cytotoxicity [6] 0.0542% [at 11.6 µM] | activity change, negative = cytotoxicity [7] -2.75% [at 11.6 µM] | activity change, negative = cytotoxicity [8] -1.56% [at 11.6 µM] | activity change, negative = cytotoxicity [9] 0.948% [at 11.6 µM] | activity change, negative = cytotoxicity [10] 8.16% [at 11.6 µM] | activity change, negative = cytotoxicity [11] 2.04% [at 11.6 µM] | activity change, negative = cytotoxicity [12] 1.86% [at 11.6 µM]

CC(=C/C(=O)O)/C=C/[C@]1(O)[C@@]2(C)CO[C@]1(C)C[C@H](O[C@@H]1O[C@H](CO)[C@@H](O)[C@H](O)[C@H]1O)C2
inactive: Potency [1] | Potency [2] | Potency [3] | Potency [4] | Potency [5] | Potency [6] | Potency [7] | Potency [8] | Potency [9] | Potency [10] | Potency [11] | Potency [12]

From PubChem BioAssay (NCATS)
